Screens deposited in PubChem by Broad Institute.
This is a sample that favours compounds with a hit; in the whole collection about 7.9% have one here.
NOMO-1 viab – STK33 inhibitor candidate reducing NOMO-1 cell viability. NOMO-1 AML viability, CellTiter-Glo luminescence, 72 h. inhibition, % (no concentration beside the values). hit rate 7.5% among 37,000. AID 2330; in the data active = inhibition above about 80%; inconclusive = no clear call, values can overlap the other calls
MITF inhib – blocks MITF activity. inhibition, % (test concentration not listed). hit rate 0.28% among 37,000. AID 2240. TRPM1 promoter luciferase, luminescence, 24 h; in the data active = inhibition above about 85%; inconclusive = no clear call, values can overlap the other calls; inactive = below about 68%;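 note: human melanocyte line stably carrying TRPM1 promoter luciferase reporter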
Hedgehog inh – blocks Sonic Hedgehog signaling; Shh-LIGHT2 Gli-luciferase reporter, 30 h; inhibition, % (test concentration not listed); hit rate 2.1% among 22,000; AID 2313;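 active = mean inhibition across valid replicates above about 65%, limit read from the data; inconclusive = mean under the limit, yet half or more replicates past it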;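 note: pathway switched on by Shh-conditioned medium diluted 1 in 25 in low serum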
Numbers without * were called inactive; ? = inconclusive; · = not tested or not shown; ! = a repeat was not active.

SMILES	NOMO-1 viab	MITF inhib	Hedgehog inh
NC(=O)c1ccccc1NC(=O)CCCN1C(=O)c2ccccc2C1=O	-21	5	·
C[C@@H]1CN([C@H](C)CO)C(=O)c2cccc(NC(=O)Nc3ccccc3)c2O[C@@H]1CN(C)C(=O)Nc1ccc(C(F)(F)F)cc1	16	-5	13
CC(O)CNc1nc2c(c(=O)n(Cc3ccccc3F)c(=O)n2C)n1C (stereo not given)	-1	-5	·
COc1ccc(NC(=O)CSc2nc(C(C)(C)C)cs2)cc1	21	-12	·
C[C@H]1CN([C@@H](C)CO)C(=O)Cc2cc(N(C)C)ccc2O[C@@H]1CN(C)Cc1ccc(C(=O)Nc2ccccc2N)cc1	140*	25	·
C[C@@H]1CCCCO[C@@H](CN(C)S(=O)(=O)c2ccc(Cl)cc2)[C@@H](C)CN([C@H](C)CO)C(=O)c2cc(NS(=O)(=O)c3ccc(F)cc3)ccc2O1	103*	48	25
c1coc(-c2nnc(C3CCCCC3)o2)c1	-18	-14	-22
Cc1ccc(S(=O)(=O)Nc2cccc3c2O[C@@H](CN(C)Cc2ccc(C(=O)Nc4ccccc4N)cc2)[C@@H](C)CN([C@@H](C)CO)C3=O)cc1	134*	30	·
COc1ccc(S(=O)(=O)N(C)CC(=O)Nc2ccccc2Br)cc1Cl	19	2	·
CSc1ccc(/C=N/n2nnnc2Nc2ccccc2)cc1	95*	4	44
C[C@@H]1CN([C@@H](C)CO)C(=O)Cc2cc(NC(=O)c3ccncc3)ccc2O[C@@H]1CN(C)C(=O)Nc1ccc(C(F)(F)F)cc1	-13	-8	-5
C=C(C)C(=O)O[C@H]1[C@H]2C(=C)C(=O)O[C@@H]2C[C@@H](C)/C=C/C(=O)[C@](C)(O)[C@@H]1OC(C)=O	118*	90*	-10
Cc1ccc(C(=O)O)cc1NC(=O)CCN1C(=O)c2ccccc2C1=O	0	-4	·
C[C@H]1CN([C@@H](C)CO)C(=O)c2cc(NC(=O)Nc3ccccc3)ccc2O[C@@H]1CN(C)Cc1ccccc1	9	4	·
C[C@H](CO)N1C[C@H](C)[C@H](CN(C)C(=O)NC2CCCCC2)Oc2ccc(NC(=O)CCCN(C)C)cc2C1=O	10	0	-20
CC(=O)OC[C@]12CCC(C)=CC1O[C@@H]1[C@H](O)[C@@H](O[C@H]3O[C@H](CO)[C@@H](O)[C@H](O)[C@H]3O)[C@@]2(C)C12CO2 (stereo not given in full)	·	·	50
COc1ccc(NC(=O)Nc2cccc3c2O[C@H](CN(C)Cc2ccccc2)[C@@H](C)CN([C@@H](C)CO)C3=O)cc1	63	-15	-32
Cc1ccccc1-n1c(SCC(N)=O)nc2ccccc2c1=O	6	-2	·
Cn1c(Cc2cccc3ccccc23)nnc1SCc1ccccc1C#N	8	-8	·
NS(=O)(=O)c1ccc(NC(=S)NCCc2c[nH]c3ccccc23)cc1	-17	6	·
C[C@H](CO)N1C[C@H](C)[C@H](CN(C)Cc2ccc(Oc3ccccc3)cc2)Oc2ccc(NC(=O)Nc3ccc(C(F)(F)F)cc3)cc2CC1=O	119*	6	-46
C[C@H]1CN([C@@H](C)CO)C(=O)Cc2cc(NS(=O)(=O)c3ccc(Cl)cc3)ccc2O[C@H]1CN(C)Cc1ccc(Cl)c(Cl)c1	97*	5	41
O=C1CN(/N=C/c2ccc([N+](=O)[O-])o2)C(=O)N1	45	14	-5
Cc1cc(C)c(NC(=O)CN(C)S(=O)(=O)c2ccc(Cl)cc2)c(C)c1	1	14	·
C=C1C(=O)O[C@H]2C1C[C@@H](OC(C)=O)[C@@]1(C)[C@@H](OC(C)=O)C[C@@H](OC(C)=O)C(=C)[C@H]21 (stereo not given in full)	120*	11	51
SMILES	NOMO-1 viab	MITF inhib	Hedgehog inh
COc1ccc(S(=O)(=O)Nc2ccc3c(c2)C(=O)N([C@@H](C)CO)C[C@@H](C)[C@@H](CN(C)Cc2ccc(-c4ccccc4)cc2)O3)cc1	91*	48	11
C[C@@H]1CN([C@H](C)CO)C(=O)c2cc(NC(=O)NC3CCCCC3)ccc2O[C@H]1CN(C)Cc1ccncc1	8	-7	·
CCSc1nc(O)c(C(C)CC)c(=O)[nH]1 (stereo not given)	0	8	5
CCOc1ccc(NS(=O)(=O)c2cc(C(=O)O)ccc2OC)cc1	17	-21	·
CC/C(=C(\c1ccccc1)c1ccc(OCCN(C)C)cc1)c1ccccc1	96*!	-6	59
Cc1ccc(S(=O)(=O)N(C)C[C@H]2Oc3c(NC(=O)Nc4ccc(C(F)(F)F)cc4)cccc3C(=O)N([C@@H](C)CO)C[C@H]2C)cc1	119*	78	-24
COc1ccc(CN(C)C[C@H]2Oc3ccc(NS(=O)(=O)c4ccc(OC)cc4)cc3C(=O)N([C@H](C)CO)C[C@@H]2C)cc1	14	-2	6
c1ccc(-c2nc3ccc(Cc4ccc5nc(-c6ccccn6)c(-c6ccccn6)nc5c4)cc3nc2-c2ccccn2)nc1	-18	-18	·
COc1ccc(S(=O)(=O)Nc2ccc(Br)c3cccnc23)c([N+](=O)[O-])c1	128*	54	·
O=C(Nc1ccccc1C(=O)N1CCOCC1)c1ccc(CN2CCOCC2)cc1	-31	3	·
CCOc1ccc(NC(=O)C(C)Sc2nc3ccccc3c(=O)n2-c2cccc(C)c2)cc1 (stereo not given)	31	23	·
CC(C)OC(=O)n1c(=S)oc2ccccc21	10	3	·
C[C@H](CO)N1C[C@H](C)[C@@H](CN(C)Cc2ccc(-c3ccccc3)cc2)Oc2c(NC(=O)C3CCCCC3)cccc2C1=O	52	22	24
CC(C)NC(=O)N(C)C[C@H]1Oc2ccc(NS(=O)(=O)c3cn(C)cn3)cc2CC(=O)N([C@@H](C)CO)C[C@@H]1C	3	-6	4
C[C@H](CO)N1C[C@H](C)[C@H](CN(C)Cc2ccc(Cl)c(Cl)c2)Oc2ccc(NS(=O)(=O)c3ccc(Cl)cc3)cc2C1=O	60	24	19
CCOC(=O)C1CCN(S(=O)(=O)Cc2ccccc2)C1=O (stereo not given)	112*	-18	8
C[C@H](CO)N1C[C@H](C)[C@@H](CN(C)Cc2ccc3c(c2)OCO3)Oc2ccc(NC(=O)CCCCCC(=O)Nc3ccccc3N)cc2C1=O	-19	-4	·
C[C@H]1CN([C@@H](C)CO)C(=O)Cc2cc(NS(=O)(=O)c3cccs3)ccc2O[C@H]1CN(C)S(=O)(=O)c1ccc(Cl)cc1	-16	-1	-13
CC1(C)Cc2nc(-c3ccccc3)nc(SCC(=O)Nc3ccc(Br)cc3)c2CO1	101*	1	·
C[C@@H]1CN([C@@H](C)CO)C(=O)Cc2cc(NC(=O)Nc3ccc(C(F)(F)F)cc3)ccc2O[C@@H]1CN(C)C(=O)Nc1ccc2c(c1)OCO2	125*	55	83*
CCCCCCCCCC(O)CC(O)CC(O)CC1CC=CC(=O)O1 (stereo not given)	115*	-26	-23
